Reference: PubChem BioAssay
Activity calls are given as the source filed them.

Tests used:
[1] = E. coli DRC41 culture turbidity changes, primary screen, E. coli filamentation inducer project, strain DRC41, OD650, 48 h (AID 1152);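 note: E. coli MC1000 strain DRC41 lacking acrAB efflux pump and sulA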; conditions: E. coli DRC41 (acrAB sulA), higher = more signal, called active from +8 up or from −8 down
[2] = small-molecule binders of probe aLefty1, primary screen, biochemical, small-molecule microarray, 635/667 nm fluorescence (AID 1153); conditions: higher = more signal;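 note: score merges spot fluorescence with signal-to-noise ratio from the scanned slide images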
[3] = PSAC antagonists in infected red cells, primary screen, cell-based, P. falciparum Indochina, OD700, 1 h (AID 1154); conditions: P. falciparum Indochina infected RBC osmotic lysis, higher = more signal, called active from +8 up or from −8 down
[4] = PSAC antagonists in infected red cells, primary screen, cell-based, P. falciparum Indochina, OD700, 2 h (AID 1155);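 note: lysis reports solute entry through the parasite surface anion channel PSAC; channel blockers reduce lysis of infected cells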; conditions: P. falciparum Indochina infected erythrocytes, osmotic lysis OD700; higher = more signal, called active from +8 up or from −8 down
[5] = osmotic lysis modulators in infected erythrocytes, primary screen, PSAC antagonist project, cell-based, P. falciparum Indochina, OD700, 3 h (AID 1156); conditions: higher = more signal, called active from +8 up or from −8 down
[6] = PSAC antagonists in infected red cells, primary screen, cell-based, P. falciparum Indochina, OD700, 18 h (AID 1157); conditions: P. falciparum Indochina infected erythrocytes, osmotic lysis OD700, 18 h; higher = more signal, called active from +8 up or from −8 down
[7] = modulators of S6 phosphorylation in cells, primary screen, cell-based, A549, cytoblot, luminescence, serum-stimulated (AID 1158); conditions: A549 phospho-S6 cytoblot, 5 h, higher = more signal;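 note: serum-stimulated A549 lung adenocarcinoma cells; signal is phosphorylated S6 detected by cytoblot immunostaining with HRP secondary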
[8] = target: NADPH oxidase 2 (Homo sapiens) (UniProt P04839); test: NOX2-dependent H2O2 signal modulators, primary screen, NOX inhibitor project, cell-based, HEK293-NOX2, PMA-stimulated, Amplex Red fluorescence (AID 1159); conditions: 45 min, higher = more signal, called active from +8 up or from −8 down; note: test concentration not given here
Chain of NADPH oxidase 2 (Homo sapiens) (P04839 whole entry, looked up): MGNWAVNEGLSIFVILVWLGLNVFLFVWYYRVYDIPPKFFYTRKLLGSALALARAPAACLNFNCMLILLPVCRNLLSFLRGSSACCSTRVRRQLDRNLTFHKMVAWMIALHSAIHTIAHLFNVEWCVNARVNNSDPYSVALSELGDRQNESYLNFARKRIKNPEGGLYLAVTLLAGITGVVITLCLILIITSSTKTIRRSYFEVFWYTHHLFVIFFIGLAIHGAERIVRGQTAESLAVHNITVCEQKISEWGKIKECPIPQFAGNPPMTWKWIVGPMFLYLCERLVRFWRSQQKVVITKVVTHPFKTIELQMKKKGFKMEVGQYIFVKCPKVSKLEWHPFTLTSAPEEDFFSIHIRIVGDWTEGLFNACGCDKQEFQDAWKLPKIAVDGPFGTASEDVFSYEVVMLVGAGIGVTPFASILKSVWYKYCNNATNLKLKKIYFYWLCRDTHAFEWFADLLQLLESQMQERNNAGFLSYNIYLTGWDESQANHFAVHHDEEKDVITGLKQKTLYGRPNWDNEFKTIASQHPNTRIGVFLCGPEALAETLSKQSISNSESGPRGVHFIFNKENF

[9] = target: NADPH oxidase 4 (Homo sapiens) (UniProt Q9NPH5); test: NOX4-dependent H2O2 signal modulators, primary screen, NOX inhibitor project, cell-based, HEK293-NOX4, tetracycline-induced, Amplex Red fluorescence (AID 1160); conditions: 45 min, higher = more signal, called active from +8 up or from −8 down
Chain of NADPH oxidase 4 (Homo sapiens) (Q9NPH5 whole entry, looked up): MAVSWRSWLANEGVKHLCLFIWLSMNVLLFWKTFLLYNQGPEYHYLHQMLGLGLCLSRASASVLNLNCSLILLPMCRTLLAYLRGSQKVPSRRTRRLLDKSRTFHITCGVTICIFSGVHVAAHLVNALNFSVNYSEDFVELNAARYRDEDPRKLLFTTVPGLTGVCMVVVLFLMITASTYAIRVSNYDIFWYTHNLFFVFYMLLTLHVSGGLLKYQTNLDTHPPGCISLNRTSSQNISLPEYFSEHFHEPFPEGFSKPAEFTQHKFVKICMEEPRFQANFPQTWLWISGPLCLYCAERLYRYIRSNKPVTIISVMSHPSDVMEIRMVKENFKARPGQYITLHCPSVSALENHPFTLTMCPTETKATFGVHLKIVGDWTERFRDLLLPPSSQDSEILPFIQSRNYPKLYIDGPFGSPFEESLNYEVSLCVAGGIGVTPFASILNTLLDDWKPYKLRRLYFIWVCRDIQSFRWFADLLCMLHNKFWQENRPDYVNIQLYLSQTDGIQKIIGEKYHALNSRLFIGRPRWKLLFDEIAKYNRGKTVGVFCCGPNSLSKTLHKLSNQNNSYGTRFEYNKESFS

[10] = target: NADPH oxidase 5 (Homo sapiens) (UniProt Q96PH1); test: NOX5-dependent H2O2 signal modulators, primary screen, NOX inhibitor project, cell-based, HEK293-NOX5, Amplex Red fluorescence (AID 1161); conditions: HEK293-NOX5, ionomycin, 45 min, higher = more signal
Chain of NADPH oxidase 5 (Homo sapiens) (Q96PH1 whole entry, looked up): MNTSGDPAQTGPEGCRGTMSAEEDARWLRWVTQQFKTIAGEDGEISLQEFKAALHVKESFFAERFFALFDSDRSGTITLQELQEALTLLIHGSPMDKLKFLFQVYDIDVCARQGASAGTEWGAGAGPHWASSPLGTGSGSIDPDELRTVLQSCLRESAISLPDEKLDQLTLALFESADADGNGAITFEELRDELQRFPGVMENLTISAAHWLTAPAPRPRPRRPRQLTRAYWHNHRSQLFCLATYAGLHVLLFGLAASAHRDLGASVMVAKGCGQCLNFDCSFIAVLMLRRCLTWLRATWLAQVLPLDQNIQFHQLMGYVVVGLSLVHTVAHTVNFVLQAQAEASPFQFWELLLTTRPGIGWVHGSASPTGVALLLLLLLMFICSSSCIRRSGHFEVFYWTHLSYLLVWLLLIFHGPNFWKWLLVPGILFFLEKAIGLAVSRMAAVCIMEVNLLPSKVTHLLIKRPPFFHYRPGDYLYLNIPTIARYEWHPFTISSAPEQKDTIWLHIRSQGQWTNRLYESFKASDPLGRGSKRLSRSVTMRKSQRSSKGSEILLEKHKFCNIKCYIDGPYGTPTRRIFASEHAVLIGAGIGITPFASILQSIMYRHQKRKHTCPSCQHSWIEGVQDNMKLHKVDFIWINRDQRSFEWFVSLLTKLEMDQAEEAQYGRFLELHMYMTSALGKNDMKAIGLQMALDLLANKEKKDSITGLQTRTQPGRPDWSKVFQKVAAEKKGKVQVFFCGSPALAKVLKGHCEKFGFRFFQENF

| SMILES | z-score [1] | composite z-score [2] | z-score [3] | z-score [4] | z-score [5] | z-score [6] | z-score [7] | z-score [8] | z-score [9] | z-score [10] |
| --- | --- | --- | --- | --- | --- | --- | --- | --- | --- | --- |
| CC(=O)NCCCC[C@@H]1NC(=O)[C@@H]2C[C@H](C(=O)O)[C@H](c3ccc(O)cc3)N2C1=O | 0.139 (inactive) | 0.202 | 1.15 (inactive) | 0.508 (inactive) | 1.08 (inactive) | 0.275 (inactive) | -0.544 | 1.03 (inactive) | -1.04 (inactive) | 0.422 |
| C=CCOC(=O)[C@H]1[C@@H]2C(=O)O[C@@H](c3ccccc3)[C@@H](c3ccccc3)N2[C@@H](c2ccc(OCCOC(=O)[C@H]3C[C@H]4C(=O)N[C@@H](CCCC[N+](C)(C)C)C(=O)N4[C@H]3c3cccc(OCCO)c3)cc2)[C@]12C(=O)Nc1ccc(I)cc12 | 0.039 (inactive) | -0.17 | 3.12 (inactive) | 2.53 (inactive) | 1.58 (inactive) | 1.68 (inactive) | 0.4 | 0.822 (inactive) | 0.0287 (inactive) | 0.14 |
| C[C@@H]1ON(c2ccc(C(=O)OC(C)(C)C)cc2)[C@H](c2ccc(Br)cc2)[C@H]1C(=O)N1C(=O)OC[C@H]1Cc1ccccc1 | 0.351 (inactive) | -0.0241 | 0.393 (inactive) | 0.358 (inactive) | -0.65 (inactive) | 0.428 (inactive) | 0.479 | -0.495 (inactive) | 0.0298 (inactive) | 0.191 |
| Cc1ccc(C(C)CC(O)C2C=CC3C(=O)N(c4ccccc4)C(=O)C3N2Nc2ccc(C(C)C)cc2)o1 (stereo not given) | -1.84 (inactive) | 0.629 | 1.45 (inactive) | 0.871 (inactive) | 0.948 (inactive) | 0.631 (inactive) | -1.31 | -0.831 (inactive) | -2.34 (inactive) | -3.53 |
| C[C@]1(C(=O)NCCN2CCOCC2)c2ccccc2C(=O)N(Cc2ccc(OC(F)(F)F)cc2)[C@H]1c1ccc(CO)cc1 | 0.0793 (inactive) | -0.0523 | 6.9 (inactive) | 0.621 (inactive) | 3.05 (inactive) | 0.327 (inactive) | -0.173 | 0.752 (inactive) | 1.19 (inactive) | 0.0149 |
| C=CCNC(=O)[C@@H]1[C@H]2C(=O)O[C@H](c3ccccc3)[C@H](c3ccccc3)N2[C@H](c2ccc(OCCO)cc2)[C@@]12C(=O)N(C(=O)OCCOC)c1ccc(C#CC3=CCCCC3)cc12 | -0.892 (inactive) | 0.173 | 6.2 (inactive) | 2.12 (inactive) | 0.669 (inactive) | 1.46 (inactive) | 0.0846 | 1.13 (inactive) | -0.0729 (inactive) | 1.69 |
